Among the data in PubChem BioAssay AID1851 (National Center for Advancing Translational Sciences (NCATS), 2009) are AC50 and activity, negative = inhibition values, retold here.

SMILES strings stand for the structures. Screen size: about 16,000 compounds; about 4,000 (25%) were called active. Roughly 26% stayed inconclusive and do not appear here. Calls come from the whole dose curve; as a rule, active = well fitted curve in the direction sought with a large enough effect; inconclusive = small, poorly fitted or top-dose-only effect, or effect the other way; inactive = no such curve, though single readings can be large or run the other way. A selection follows.

What is called AC50 is the concentration giving half of the maximal activity seen.
% is set by controls: 0 for no effect and ±100 for the full control effect.

The target of this test is Cytochrome P450 2C9 (Homo sapiens) (UniProt P11712). Description: Cytochrome panel assay with activity outcomes. The settings on record: recombinant CYP, pro-luciferin dealkylation, luminescence, p450-cyp2c9; series mostly up to 57.1 µM.
Chain of Cytochrome P450 2C9 (Homo sapiens) (P11712 whole entry, looked up): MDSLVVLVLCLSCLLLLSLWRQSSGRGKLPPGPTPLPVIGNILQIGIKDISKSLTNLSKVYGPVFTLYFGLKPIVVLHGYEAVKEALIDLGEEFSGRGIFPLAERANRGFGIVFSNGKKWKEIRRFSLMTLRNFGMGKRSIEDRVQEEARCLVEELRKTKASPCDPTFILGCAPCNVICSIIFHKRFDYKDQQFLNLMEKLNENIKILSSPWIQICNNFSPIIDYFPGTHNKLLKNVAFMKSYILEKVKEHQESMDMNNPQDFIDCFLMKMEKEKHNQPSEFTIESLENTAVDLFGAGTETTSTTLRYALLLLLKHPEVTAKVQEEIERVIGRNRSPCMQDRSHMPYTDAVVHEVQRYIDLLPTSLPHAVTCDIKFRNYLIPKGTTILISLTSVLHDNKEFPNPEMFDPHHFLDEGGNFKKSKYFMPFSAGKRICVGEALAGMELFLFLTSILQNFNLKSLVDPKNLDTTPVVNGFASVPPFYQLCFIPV
Turning to `CCCCCCCCCCCCCCCCCCOC[C@@H](COP(=O)([O-])OCC[N+](C)(C)C)OC`, the AC50 result was “inactive”.

Turning to `Cn1c(=O)c2[nH]c(CCCCc3nc4ccccc4[nH]3)nc2n(C)c1=O`, the activity, negative = inhibition is 2.16% [at 11.4 µM] (inactive).

Consider `COc1ccc(C(=O)Nc2ccc(C(=O)OCC(=O)c3ccccc3)cc2)cc1`, for which the AC50 entry was “inactive”. Same read-out and setting: the entry for `CCNc1ncc2nc(C)c(=O)n(CCc3ccccc3)c2n1` is “inactive”. Still for that read-out and setting: the entry for `O=C(NOC(=O)c1cc(Br)ccc1Cl)c1cccs1` is “inactive”.

Take `CN1c2ccccc2C(C)(C)C12C=Nc1c(cc(N3CCOCC3)c3ccccc13)O2` (centres undefined): the AC50 is 1.58 µM (active). In the case of `COCC(=O)O[C@]1(CCN(C)CCCc2nc3ccccc3[nH]2)CCc2cc(F)ccc2[C@@H]1C(C)C`, the AC50 result was “inactive”.

As for `CNC(=S)Nc1ccc(Nc2ccccc2)cc1`, the AC50 was 39.8 µM (active). Regarding `S=C1NCN2CCN(CC2)CNC(=S)C(=S)NCN2CCN(CC2)CNC1=S`, the activity, negative = inhibition is -2.75% [at 11.4 µM] (inactive). Still for that read-out and setting: the figure for `CN(C)Cc1ccccc1-c1nccc(N(C)Cc2ccco2)n1` is -2.53% [at 2.29 µM] (inactive). With `COc1ccccc1CN1CCCC2(CCN(S(C)(=O)=O)CC2)C1`, the AC50 result is “inactive”. With `COC(=O)Cn1c(=N)n(CCN2CCCCC2)c2ccccc21`, the AC50 result was “inactive”. The same measure, in the same setting: the entry for `COc1cc(CC(=O)O)ccc1O` is “inactive”; for `CC1CCCC(NC(=O)C2CCN(S(=O)(=O)N3CCOCC3)CC2)C1C` (centres undefined) it is “inactive”; for `COC(=O)c1sccc1NC(=O)c1cc(-c2cc(C)ccc2C)nc2ccccc12` it is “inactive”. Same read-out and setting: the entry for `CNCC[C@H](Oc1ccccc1OC)c1ccccc1` is “inactive”. The same measure, in the same setting: as for `CCc1ccccc1NC(=O)CSc1nc(-c2ccccc2)nn1C(=O)c1cccc([N+](=O)[O-])c1`, the figure is 0.447 µM (active). With `CC(=O)c1ccc(S(=O)(=O)NC(=O)NC2CCCCC2)cc1`, the activity, negative = inhibition was -9.98% [at 25.6 µM] (inactive). Consider `COCC(=O)N1CCC2(CCCN(c3ccncc3)C2)CC1`, for which the AC50 entry is “inactive”.

For `C=C1C(=O)O[C@@H]2[C@H]3O[C@]3(C)CCC=C(C)CC[C@@H]12`, the AC50 result is “inactive”. `O=C(NC(=S)Nc1cccc(Cl)c1N1CCCCC1)c1cccs1`: the AC50 was 3.98 µM (active). Still for that read-out and setting: the entry for `COc1ccc(NC(=O)N2CC[C@@]3(CCCN(C(=O)c4cccc(F)c4)C3)C2)cc1` is “inactive”. Take `Cc1noc(C)c1-c1cc(NCc2cccs2)ncn1`: the activity, negative = inhibition was 17.3% [at 2.29 µM] (inactive). For `O=C1Cc2c([nH]c3ccc(Br)cc23)-c2ccccc2N1`, the AC50 entry is “inactive”. On the same count and under the same terms, the figure for `Cc1ccc(-n2c(SCC(=O)NCc3ccco3)nc3sc4c(c3c2=O)CC(C)(C)SC4)cc1` is 2.24 µM (active); for `Cc1ccc(CN(C(=O)c2cc3ccccc3oc2=O)C2CCS(=O)(=O)C2)cc1` (centres undefined) it is 11.2 µM (active). Turning to `CCN(CC)CCNc1ccc(CO)c2sc3ccccc3c(=O)c12`, the AC50 entry was “inactive”.

Consider `CCCCCCCCC(=O)N/N=C/c1ccccn1`, for which the AC50 result was “inactive”. The same measure, in the same setting: as for `c1cc(CSSCc2ccncc2)ccn1`, the figure is 1.58 µM (active). Still for that read-out and setting: the figure for `c1ccc2c(c1)ncn2Cc1nnc2sc(-c3ccc4c(c3)OCO4)nn12` is 3.16 µM (active). On to `O=[N+]([O-])c1cc(/C=N/O)ccc1SCc1ccccc1`, for which the AC50 result was “inactive”.

For `O=C(c1ccccc1)[C@@H]1O[C@H]1c1ccc(-c2ccccc2)cc1`, the AC50 is 12.6 µM (active). As for `COC(=O)C1=C(C)Nc2ncnn2C1c1cccnc1` (centres undefined), the AC50 entry was “inactive”. As for `COc1cccc2c1C(=O)c1c(O)c3c(c(O)c1C2=O)C[C@](O)(C(=O)CO)C[C@H]3O[C@@H]1C[C@H](N)[C@H](O)[C@H](C)O1`, the AC50 result is “inactive”. Take `COCCn1c(=O)c(C)nc2cnc(Oc3cccc(Cl)c3)nc21`: the AC50 was 12.6 µM (active).

For `O=C(O)Cc1cc2ccccc2nc1C(=O)O`, the AC50 entry is “inactive”. Turning to `O=C(NC1CCCCCC1)c1cccs1`, the AC50 entry was “inactive”. Same read-out and setting: the entry for `CC(=O)Nc1nnc(SCc2ccc(F)cc2)s1` is “inactive”; for `O=C1SC(c2ccccc2)=C/C1=C\N1CCCCC1` it is 11.2 µM (active). As for `CO[C@H]1COC(=O)C/C=C\[C@@H](C)[C@H](OC)COC(=O)[C@H]2CCCN2C(=O)C/C=C\[C@@H]1C`, the activity, negative = inhibition was 12.3% [at 11.4 µM] (inactive). Consider `CC(C)NC(=O)/C(=N\O)c1ccccc1`, for which the AC50 entry was “inactive”. The same measure, in the same setting: as for `CCCSc1nc(NCc2ccco2)c2c3c(sc2n1)COC(C)(C)C3`, the figure is 6.31 µM (active); as for `CC[C@](N)(CCC(=O)O)C(=O)O`, “inactive”. On to `COCCn1c(=O)c(-c2cn(C)c3ccccc23)nc2cnc(Oc3ccc(OC)cc3)nc21`, for which the AC50 result is “inactive”.

Turning to `CCOC(=O)C1=C(C)NC(=O)N[C@@H]1c1coc2cc(C)cc(C)c2c1=O`, the activity, negative = inhibition is -14.5% [at 11.4 µM] (inactive). Same read-out and setting: the figure for `Cc1c(NC(=O)Nc2c(Cl)cccc2Cl)c(=O)n(-c2ccccc2)n1C` is -2.44% [at 11.4 µM] (inactive).

For `COc1cc([C@@H](O)CO)ccc1OS(=O)(=O)O`, the AC50 entry is “inactive”. Consider `O=C(O)c1cccc2cccc(-c3cccc4cccc(C(=O)O)c34)c12`, for which the activity, negative = inhibition is -4.84% [at 11.4 µM] (inactive). Turning to `COc1ccc(OC)c(C2N(c3cc(C)on3)C(=O)C3CCCN32)c1` (centres undefined), the AC50 entry was “inactive”.

With `COc1ccccc1NC(=O)Nc1nnc(-c2ccco2)s1`, the AC50 result is “inactive”. As for `CCn1c(SCc2cccc(C)c2)nnc1-c1ccc(C)cc1`, the AC50 result was “inactive”. On to `CCOc1ccc(/C=C/C2=Cc3c(sc(NC(=O)CSc4n[nH]c(N)n4)c3C#N)C(C)(C)C2)cc1`, for which the AC50 was 10 µM (active). Regarding `CO[C@H]1COC(=O)C/C=C\[C@H](C)COC(=O)[C@@H](OCc2ccccc2)/C=C\[C@@H]1C`, the activity, negative = inhibition is -4.97% [at 11.4 µM] (inactive). Consider `CN[C@]1(C)[C@H]2CC[C@@H](C2)C1(C)C`, for which the activity, negative = inhibition is -5.41% [at 25.6 µM] (inactive). With `COc1ccc(OC)c(NC(=O)CC(Cc2ccccc2OC)C(=O)O)c1` (centres undefined), the AC50 is 2.24 µM (active). As to `C1CCN(CC[C@@H]2CCCCN2)CC1`, the activity, negative = inhibition was 12.5% [at 11.4 µM] (inactive).

Take `CC[C@@H]1CN2CCc3cc(OC)c(OC)cc3[C@H]2C[C@@H]1C[C@@H]1NCCc2cc(OC)c(OC)cc21`: the AC50 result is “inactive”. For the compound `CC#CCCCC(=O)Nc1cc(OC)nc(OC)n1`, the half-maximal activity concentration (AC50) is 11.2 µM (active). With `Cc1cc(N(CN2CCCC2=O)C(=O)c2ccc(F)cc2)no1`, the AC50 result was “inactive”.
